Values joined by “and” are separate entries in the source; they are usually repeats but may differ in a detail not shown here. Equal values may be shown once. Inconclusive results are not listed. More than one record can exist for a structure, and the calls need not agree. Active and inactive are the calls of the source. Calls come from the whole dose curve; as a rule, active = well fitted inhibition curve with a large enough effect; inconclusive = small, poorly fitted or top-dose-only effect; inactive = flat fitted curve, though single readings scatter.

Sequence of Microtubule-associated protein tau (Homo sapiens) (P10636 561-689 P618L limits assumed): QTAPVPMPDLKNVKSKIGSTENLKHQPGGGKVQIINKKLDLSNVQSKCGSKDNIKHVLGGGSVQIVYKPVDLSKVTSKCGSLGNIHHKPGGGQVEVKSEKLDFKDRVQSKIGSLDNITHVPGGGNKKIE

The target in this assay is Microtubule-associated protein tau (Homo sapiens) (UniProt P10636). In words: Confirmation Concentration-Response Assay for Inhibitors of Tau Fibril Formation, Thioflavin T Binding. The following applies: recombinant tau K18 P301L (four-repeat tau fragment) heparin fibrillization, ThT fluorescence; series mostly up to 100 µM; activity change, negative = inhibition: at the top concentration. The source says:
NIH Molecular Libraries Probe Production Network [MLPCN] NIH Chemical Genomics Center [NCGC] MLPCN Grant: X01 MH083262-01 Assay Provider: Carlo Ballatore, University of Pennsylvania NCGC Assay Overview: The microtubule-associated protein tau is an abundant protein in the axons of neurons that stabilizes microtubules. With its ability to modulate microtubule dynamics, tau contributes directly or indirectly, to key structural and regulatory cellular functions. Particularly important is the influence tau exerts on axonal transport, which allows signaling molecules, trophic factors and other essential cellular constituents to travel along the axons. Under pathological conditions, tau becomes sequestered into insoluble aggregates called neurofibrillary tangles. This phenomenon is believed to have pathological consequences by promoting axonal transport deficits that ultimately lead to synaptic dysfunction and neuronal loss. To identify inhibitors of tau aggregation, a heparin-induced tau fibril formation assay was used that employed a recombinantly expressed fragment of tau, K18 (Q242-E372), bearing a P301L mutation (Gustke et al. 1994; Hong et al. 1998). This assay monitors tau fibrillization by Thioflavin T (ThT) fluorescence. Gustke, N., B. Trinczek, et al. (1994). "Domains of tau protein and interactions with microtubules." Biochemistry 33(32): 9511-22. Hong, M., V. Zhukareva, et al. (1998). "Mutation-specific functional impairments in distinct tau isoforms of hereditary FTDP-17." Science 282(5395): 1914-7. Li, W. and V. M. Lee (2006). "Characterization of two VQIXXK motifs for tau fibrillization in vitro." Biochemistry 45(51): 15692-701. von Bergen, M., S. Barghorn, et al. (2001). "Mutations of tau protein in frontotemporal dementia promote aggregation of paired helical filaments by enhancing local beta-structure." J Biol Chem 276(51): 48165-74.
For screening, 2 uL/well human K18 P301L (15 uM unlabeled and 0.24 uM Alexa 594-labeled tau, final concentrations) in reagent buffer (100 mM sodium acetate pH 7) was dispensed into black solid 1536-well plates (Grenier) using a solenoid-based dispenser. Following transfer of 23 nL compound or DMSO vehicle by a pin tool, 2 uL/well heparin (20 uM final concentration) in reagent buffer was added and the plate centrifuged 15 s at 1000 RPM. Plates were incubated 6 hr at 37 C and then 1 uL/well ThT (30 uM final concentration) was added. After a 1 hr ambient incubation, the plates were read by an Envision (Perkin Elmer) to monitor ThT fluorescence (450/8 nm excitation and 510/23 nm emission). Keywords: NIH Roadmap, MLPCN, MLI, MLSMR, NCGC, qHTS, tau, tauopathies, Alzheimer's disease, fibril, neurodegeneration, aggregation
With `Cn1ncc(Cl)c1C(=O)Nc1cccc(Cl)c1`, the Potency is 44.7 µM (active).

Consider `Cc1nc2ccccc2oc1=O`, for which the “activity change, negative = inhibition” value was -2.55% (inactive).

Regarding `COc1ccc(S(=O)(=O)Nc2cc(Sc3ncn[nH]3)c(O)c3ccccc23)cc1`, the Potency is 2.82 µM (active).

With `CCOC(=O)c1nn(-c2cccc(C(F)(F)F)c2)c(=O)c2c(N)scc12`, the Potency is 0.891 µM (active).

For `O=S(=O)(c1ccc(N=C2NN=C(c3cc(F)ccc3F)CS2)cc1)N1CCOCC1`, the Potency is 4.47 µM (active).

As for `COc1ccc2[nH]c(=O)c(CNc3ccccc3OC)cc2c1`, the Potency is 25.1 µM (active).

As to `O=C(Cc1ccccc1)Nc1sc2c(c1C(=O)Nc1ccc(Br)cc1)CCCC2`, the “activity change, negative = inhibition” value was 2.19% [at 57.1 µM] (inactive).

For the compound `CCOC(=O)c1nn(-c2ccc(Cl)cc2)c(=O)c2c(N)scc12`, the Potency was 2.24 µM (active).

For the compound `Nc1cc(-c2ccccc2)c[nH]c1=O`, the Potency is 8.91 µM (active).

As for `S=C1Cc2ccccc2N1`, the Potency was 0.631 µM (active).

As for `COc1ccc(NC(=O)Cn2cc(S(=O)(=O)N3CCN(c4ccccc4F)CC3)c3ccccc3c2=O)cc1Cl`, the “activity change, negative = inhibition” value was 5.9% (inactive).

`COC(=O)CSc1nc2ccc(NC(=O)CSc3nnnn3Cc3ccccc3)cc2s1`: the “activity change, negative = inhibition” value was -10.2% (inactive).

For the compound `N#Cc1cccc(NC(=O)c2ccc3c(c2)N(Cc2cccc(Cl)c2)C(=O)c2ccccc2S3(=O)=O)c1`, the “activity change, negative = inhibition” value is -3.7% (inactive).

`Cc1ccc(NC(=O)c2c(NC(=O)Cc3ccccc3)sc3c2CCCC3)cc1`: the “activity change, negative = inhibition” value was -10.5% [at 57.1 µM] (inactive).

Regarding `Cc1ccc(NCc2cc3cc4c(cc3n(CC(=O)Nc3ccc(C)cc3)c2=O)OCCO4)cc1`, the “activity change, negative = inhibition” value is -0.6% (inactive).

Turning to `O=C(Cc1ccccc1)Nc1sc2c(c1C(=O)Nc1ccc(Cl)cc1)CCCC2`, the Potency was 1 µM (active) and inactive.

On to `CC(C)c1ccc(NS(=O)(=O)c2ccc3[nH]cc(C(=O)NCCc4ccccc4)c(=O)c3c2)cc1`, for which the “activity change, negative = inhibition” value was 7.6% (inactive).

Take `O=C(Nc1nnc(S(=O)(=O)Nc2ccccc2)s1)C1CCCCC1`: the “activity change, negative = inhibition” value was -17.4% (inactive).

As for `CC(C)Cn1c(O)c(/C=C2\C=NN=C2c2ccccc2)sc1=S`, the “activity change, negative = inhibition” value is -19.8% (inactive).

Turning to `CCc1ccc(S(=O)(=O)Nc2cc(SCC(=O)O)c(O)c3ccccc23)cc1`, the Potency was 5.62 µM (active).

As to `COc1cccc(/C=C2/SC(=S)N(CC(=O)Nc3nnc(C)s3)C2=O)c1`, the “activity change, negative = inhibition” value was 4.72% [at 57.1 µM] (inactive).

On to `CCOC(=O)c1nn(-c2ccccc2)c(=O)c2c(NC(=O)c3ccccc3)scc12`, for which the “activity change, negative = inhibition” value is -7.04% [at 57.1 µM] (inactive).

As for `COC(=O)c1c(NC(=O)CCCOc2ccc(C)cc2)sc2c1C(C(=O)OC)CC2` (stereo not given), the Potency is 3.55 µM (active).

`Nc1scc2c(C(=O)N3CCOCC3)nn(-c3ccccc3)c(=O)c12`: the Potency is 11.2 µM (active).

`Cc1[nH]c(=O)c(C#N)cc1-c1ccncc1`: the “activity change, negative = inhibition” value was -4.9% (inactive).

On to `Cc1ccc(N2C(=O)SC(Cc3ccccc3)C2=O)cc1` (stereo not given), for which the “activity change, negative = inhibition” value was -28.8% (inactive).

On to `O=C(NCCCO)Nc1ccc2nc(-c3ccco3)c(-c3ccco3)nc2c1`, for which the Potency is 3.16 µM (active).

Consider `Nc1scc2c(C(=O)O)nn(-c3ccccc3)c(=O)c12`, for which the Potency was 6.31 µM (active).

In the case of `CCOC(=O)c1nn(-c2ccc(OC)cc2)c(=O)c2c(N)scc12`, the Potency was 631 nM (active) and 3.16 µM (active).

Take `NC[C@H](O)c1ccc(O)c(O)c1`: the Potency was 5.62 µM (active).

Regarding `O=C(NCc1cccnc1)C1CCN(S(=O)(=O)c2cccs2)CC1`, the “activity change, negative = inhibition” value was -16.8% (inactive).

For `O=C(O)CC1S/C(=N/N=C/c2ccc(-c3ccccc3[N+](=O)[O-])o2)NC1=O` (stereo not given), the Potency was 11.2 µM (active).

Consider `O=C(O)CSc1cc(NS(=O)(=O)c2cccc([N+](=O)[O-])c2)c2ccccc2c1O`, for which the Potency is 2 µM (active).

For the compound `CN(C)c1ccc(-c2cc[nH]c(=O)c2N)cc1`, the Potency was 1.58 µM (active).

As for `COC(=O)c1c(NC(=O)CCCOc2cccc(C)c2)sc2c1C(C(=O)OC)CC2` (stereo not given), the Potency was 1.78 µM (active).

With `CCOC(=O)c1nn(-c2ccc(OC)cc2)c(=O)c2c(NC(=O)Cc3ccccc3)scc12`, the “activity change, negative = inhibition” value is -28.9% [at 57.1 µM] (inactive).

As to `COc1ccc(CNC(=O)Cn2nc(C)n3cccc3c2=O)cc1`, the “activity change, negative = inhibition” value is -7.15% (inactive).

As to `COc1ccc(Cl)cc1NC(=O)c1c(NCc2sccc2C)sc2c1CCCC2`, the Potency is 1 µM (active).

Consider `Cc1ccc(N(C)S(=O)(=O)c2nnc(NC(=O)C3CCCCC3)s2)cc1`, for which the “activity change, negative = inhibition” value was 0.45% (inactive).

On to `Cc1ccc(C(=O)Nc2nc(=O)n(C(=O)CC(C)C)s2)cc1`, for which the “activity change, negative = inhibition” value is -13.7% (inactive).

Values taken from PubChem BioAssay AID1558 (National Center for Advancing Translational Sciences (NCATS), 2009).
